Entries with a potency or affinity are not part of this list. Records with an inconclusive call do not appear. The source made the active and inactive calls.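 The calls were made as follows, unless noted: active = fitted half-maximal concentration for viability loss no higher than twice the top valid dose, in every repeat run; inconclusive = repeat runs disagree, flat partial loss, or poor curve fit; inactive = the rest.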
Test: cytotoxicity in PAX8-dependent RMG-1 cells, dose response, cell-based, cherry-pick (AID 687029;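 active = signal drop whose fitted half-maximal concentration is at most twice the top valid dose, in every test run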;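 also: cells exposed to compound for 96 hours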)
Conditions: RMG-1 viability, CellTiterGlo ATP luminescence, 96 h; series mostly up to 35 µM
In the case of `C[C@H]1CN([C@@H](C)CO)C(=O)c2c(c3ccccc3n2C)-c2ccccc2CO[C@H]1CN(C)S(=O)(=O)c1ccc([N+](=O)[O-])cc1`, the outcome is reported as “inactive”. In the case of `Cc1ccc(-n2nc(C)c(NC(=O)CCl)c2C)cc1C`, the outcome is reported as “inactive”. For `COc1ccc(C2C(O)C(c3c[nH]c4ccccc34)=NN2C(=O)CCl)cc1` (stereo not given), the outcome was “inactive”. With `COc1ccc(/C=N/Nc2cc(C)nc3ccc(Br)cc23)cc1` the outcome was “inactive”. For `COc1ccccc1N(C(=O)CCl)c1cn(C(C)=O)c2ccccc12`, the outcome was “inactive”. For `O=c1cc(-c2ccc(O)cc2)oc2ccc3ccccc3c12`, the outcome was “inactive”. For `CC1OC(CC(=O)O)CC2=C1C(=O)c1c(O)cccc1C2=O` (stereo not given), the outcome was “inactive”. In the case of `CC1CCN(c2ccc(-c3cccc(NC(=O)C(F)(F)F)c3)nn2)CC1`, the outcome is reported as “inactive”. For `N#C[C@H]1[C@H](c2ccc(C#CC3CCCC3)cc2)[C@@H](CO)N1C(=O)Nc1ccc(F)cc1`, the outcome was “inactive”. For `Cc1cc(C)c2nc(C)cc(N/N=C/c3ccc(O)cc3)c2c1`, the outcome was “inactive”. For `CN(C[C@H]1N[C@@H](CO)[C@@H]1c1ccc(-c2cccnc2)cc1)C(=O)c1ccccc1`, the outcome was “inactive”. In the case of `CCN(CC)S(=O)(=O)c1cc([N+](=O)[O-])ccc1NNC(=O)Nc1ccc(Cl)c(Cl)c1`, the outcome is reported as “inactive”. With `COC(=O)C1=C(C)N(Cc2ccc(C(F)(F)F)cc2)C(=NCc2ccccc2)NC1c1cccc(Cl)c1` (stereo not given) the outcome was “inactive”. With `CCS(=O)(=O)c1ncc(Cl)c(C(=O)Nc2ccc(C)cc2)n1` the outcome was “inactive”. With `COc1cc(/C=N/Nc2nc(Nc3ccc(C)cc3)nc(-n3nc(C)cc3C)n2)cc(OC)c1OC` the outcome was “inactive”. In the case of `Cc1cc(=O)n2c3c(c4c(cc13)c(CN(C)C)cc(=O)n4C)OC2`, the outcome is reported as “inactive”. For `CC(OC(=O)c1ccc(S(C)(=O)=O)c([N+](=O)[O-])c1)C(=O)NC1C2CC3CC(C2)CC1C3` (stereo not given), the outcome was “inactive”. In the case of `Brc1ccc2nc(-c3ccc(CN4CCC(c5nc6ccccc6[nH]5)CC4)cc3)c(-c3ccccc3)nc2c1`, the outcome is reported as “inactive”. For `N#C[C@@H]1[C@H](c2ccc(C#CC3CCCC3)cc2)[C@H](CO)N1C(=O)Nc1ccc(F)cc1`, the outcome was “inactive”. For `O=c1c(Cl)c(Cl)cnn1-c1ccccc1`, the outcome was “inactive”. For `COc1ccc(C#Cc2ccc([C@H]3[C@@H](CO)N4CCCCN(C(=O)Nc5cccc(F)c5)C[C@H]34)cc2)cc1`, the outcome was “inactive”. For `COc1cccc(NC(=O)Nc2nc(-c3ccc(OC)c(OC)c3)cs2)c1`, the outcome was “inactive”. With `C[C@H](CO)N1C[C@H](C)[C@@H](CN(C)S(=O)(=O)c2ccc(F)cc2)OCCCC[C@H](C)Oc2ccc(NS(=O)(=O)c3ccc(Cl)cc3)cc2C1=O` the outcome was “inactive”. For `O=c1c(Br)c(Br)cnn1-c1ccccc1`, the outcome was “inactive”. For `O=c1c2ccccc2cnn1-c1nc2ccccc2[nH]1`, the outcome was “inactive”. With `COc1ccc(NC(=O)c2cc([N+](=O)[O-])ccc2O)cc1` the outcome was “inactive”. For `Cc1ccc2c(CC(=O)OCC(=O)Nc3ccc(Cl)cn3)coc2c1`, the outcome was “inactive”. In the case of `C=CCOc1ccccc1CN(C(=O)CCl)c1ccc2c(c1)OCO2`, the outcome is reported as “inactive”. In the case of `CN1CCN(CCCNC(=O)c2ccc(/C=C3\Oc4ccccc4N(Cc4ccc(Cl)cc4)C3=O)cc2)CC1`, the outcome is reported as “inactive”. With `C#Cc1cc(N2CCN(C(=O)c3ccoc3)CC2)n2nc(-c3cccc(Cl)c3)cc2n1` the outcome was “inactive”. For `CCS(=O)(=O)c1ncc(Cl)c(C(=O)Nc2ccc(S(=O)(=O)N(C)c3ccccc3)cc2)n1`, the outcome was “inactive”. With `NC1=CC(=O)C(=O)c2cccnc21` the outcome was “inactive”. In the case of `CCC[C@H](CN[C@@H](CNC)[C@H](C)CC)NCCc1cc(C(F)(F)F)cc(C(F)(F)F)c1`, the outcome is reported as “inactive”. For `OCC1OC(n2cnc3c(NCc4ccco4)ncnc32)C(O)C1O` (stereo not given), the outcome was “inactive”. With `O=C(Nc1ccc2nc3n(c(=O)c2c1)CCCCC3)c1cc([N+](=O)[O-])ccc1F` the outcome was “inactive”. In the case of `OC(CNCC(c1ccc(Cl)cc1Cl)c1c[nH]c2ccccc12)c1ccccc1` (stereo not given), the outcome is reported as “inactive”. For `COc1ccc(N(C(=O)CCl)C(C(=O)NC2CCCCC2)c2cccnc2)cc1` (stereo not given), the outcome was “inactive”. With `CC(=O)n1cc(N(C(=O)CCl)c2ccccc2)c2ccccc21` the outcome was “inactive”. In the case of `CC[C@@H](C)[C@H](CNC)NC[C@@H](Cc1cccc2ccccc12)NCCc1cccc(C(F)(F)F)c1`, the outcome is reported as “inactive”. For `O=C(C#Cc1ccccc1)c1ccco1`, the outcome was “inactive”.

Test: cytotoxicity in IOSE-T80 ovarian epithelial cells, dose response, selectivity assay for PAX8 inhibitor project, cell-based, cherry-pick (AID 687032);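 also: cells exposed to compound for 96 h before reading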
Conditions: CellTiterGlo ATP luminescence, 96 h; series mostly up to 35 µM
With `C[C@H]1CN([C@@H](C)CO)C(=O)c2c(c3ccccc3n2C)-c2ccccc2CO[C@H]1CN(C)S(=O)(=O)c1ccc([N+](=O)[O-])cc1` the outcome was “inactive”. In the case of `Cc1ccc(-n2nc(C)c(NC(=O)CCl)c2C)cc1C`, the outcome is reported as “inactive”. With `COc1ccc(C2C(O)C(c3c[nH]c4ccccc34)=NN2C(=O)CCl)cc1` (stereo not given) the outcome was “inactive”. With `COc1ccc(/C=N/Nc2cc(C)nc3ccc(Br)cc23)cc1` the outcome was “inactive”. With `COc1ccccc1N(C(=O)CCl)c1cn(C(C)=O)c2ccccc12` the outcome was “inactive”. With `O=c1cc(-c2ccc(O)cc2)oc2ccc3ccccc3c12` the outcome was “inactive”. In the case of `CC1OC(CC(=O)O)CC2=C1C(=O)c1c(O)cccc1C2=O` (stereo not given), the outcome is reported as “inactive”. With `CC1CCN(c2ccc(-c3cccc(NC(=O)C(F)(F)F)c3)nn2)CC1` the outcome was “inactive”. With `N#C[C@H]1[C@H](c2ccc(C#CC3CCCC3)cc2)[C@@H](CO)N1C(=O)Nc1ccc(F)cc1` the outcome was “inactive”. With `Cc1cc(C)c2nc(C)cc(N/N=C/c3ccc(O)cc3)c2c1` the outcome was “inactive”. With `CN(C[C@H]1N[C@@H](CO)[C@@H]1c1ccc(-c2cccnc2)cc1)C(=O)c1ccccc1` the outcome was “inactive”. In the case of `CCN(CC)S(=O)(=O)c1cc([N+](=O)[O-])ccc1NNC(=O)Nc1ccc(Cl)c(Cl)c1`, the outcome is reported as “inactive”. In the case of `COC(=O)C1=C(C)N(Cc2ccc(C(F)(F)F)cc2)C(=NCc2ccccc2)NC1c1cccc(Cl)c1` (stereo not given), the outcome is reported as “inactive”. For `CCS(=O)(=O)c1ncc(Cl)c(C(=O)Nc2ccc(C)cc2)n1`, the outcome was “inactive”. With `COc1cc(/C=N/Nc2nc(Nc3ccc(C)cc3)nc(-n3nc(C)cc3C)n2)cc(OC)c1OC` the outcome was “inactive”. For `Cc1cc(=O)n2c3c(c4c(cc13)c(CN(C)C)cc(=O)n4C)OC2`, the outcome was “inactive”. In the case of `CC(OC(=O)c1ccc(S(C)(=O)=O)c([N+](=O)[O-])c1)C(=O)NC1C2CC3CC(C2)CC1C3` (stereo not given), the outcome is reported as “inactive”. For `Brc1ccc2nc(-c3ccc(CN4CCC(c5nc6ccccc6[nH]5)CC4)cc3)c(-c3ccccc3)nc2c1`, the outcome was “inactive”. With `N#C[C@@H]1[C@H](c2ccc(C#CC3CCCC3)cc2)[C@H](CO)N1C(=O)Nc1ccc(F)cc1` the outcome was “inactive”. In the case of `O=c1c(Cl)c(Cl)cnn1-c1ccccc1`, the outcome is reported as “inactive”. For `COc1ccc(C#Cc2ccc([C@H]3[C@@H](CO)N4CCCCN(C(=O)Nc5cccc(F)c5)C[C@H]34)cc2)cc1`, the outcome was “inactive”. In the case of `COc1cccc(NC(=O)Nc2nc(-c3ccc(OC)c(OC)c3)cs2)c1`, the outcome is reported as “inactive”. With `C[C@H](CO)N1C[C@H](C)[C@@H](CN(C)S(=O)(=O)c2ccc(F)cc2)OCCCC[C@H](C)Oc2ccc(NS(=O)(=O)c3ccc(Cl)cc3)cc2C1=O` the outcome was “inactive”. For `O=c1c(Br)c(Br)cnn1-c1ccccc1`, the outcome was “inactive”. In the case of `O=c1c2ccccc2cnn1-c1nc2ccccc2[nH]1`, the outcome is reported as “inactive”. For `COc1ccc(NC(=O)c2cc([N+](=O)[O-])ccc2O)cc1`, the outcome was “inactive”. In the case of `Cc1ccc2c(CC(=O)OCC(=O)Nc3ccc(Cl)cn3)coc2c1`, the outcome is reported as “inactive”. With `C=CCOc1ccccc1CN(C(=O)CCl)c1ccc2c(c1)OCO2` the outcome was “inactive”. With `CN1CCN(CCCNC(=O)c2ccc(/C=C3\Oc4ccccc4N(Cc4ccc(Cl)cc4)C3=O)cc2)CC1` the outcome was “inactive”. With `C#Cc1cc(N2CCN(C(=O)c3ccoc3)CC2)n2nc(-c3cccc(Cl)c3)cc2n1` the outcome was “inactive”. For `CCS(=O)(=O)c1ncc(Cl)c(C(=O)Nc2ccc(S(=O)(=O)N(C)c3ccccc3)cc2)n1`, the outcome was “inactive”. For `NC1=CC(=O)C(=O)c2cccnc21`, the outcome was “inactive”. In the case of `CCC[C@H](CN[C@@H](CNC)[C@H](C)CC)NCCc1cc(C(F)(F)F)cc(C(F)(F)F)c1`, the outcome is reported as “inactive”. In the case of `OCC1OC(n2cnc3c(NCc4ccco4)ncnc32)C(O)C1O` (stereo not given), the outcome is reported as “inactive”. With `O=C(Nc1ccc2nc3n(c(=O)c2c1)CCCCC3)c1cc([N+](=O)[O-])ccc1F` the outcome was “inactive”. In the case of `OC(CNCC(c1ccc(Cl)cc1Cl)c1c[nH]c2ccccc12)c1ccccc1` (stereo not given), the outcome is reported as “inactive”. For `COc1ccc(N(C(=O)CCl)C(C(=O)NC2CCCCC2)c2cccnc2)cc1` (stereo not given), the outcome was “inactive”. In the case of `CC(=O)n1cc(N(C(=O)CCl)c2ccccc2)c2ccccc21`, the outcome is reported as “inactive”. With `CC[C@@H](C)[C@H](CNC)NC[C@@H](Cc1cccc2ccccc12)NCCc1cccc(C(F)(F)F)c1` the outcome was “inactive”. With `O=C(C#Cc1ccccc1)c1ccco1` the outcome was “inactive”.
